Source: PubChem BioAssay (several laboratories)
COUP-TFII inh: blocks human COUP-TFII nuclear receptor. P24468. HEK293T NGFI-A luciferase reporter, luminescence. inhibition, % at 8.6 µM. 0.7% of 370,000 active. AID 686940;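 active = inhibition above a per-plate cutoff, mean inhibition of test wells between control levels plus 3 SD, cut at about 38% in these data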;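 note: cells cotransfected with COUP-TFII expression vector driving the NGFI-A reporter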
Target sequence (P24468 whole entry, looked up): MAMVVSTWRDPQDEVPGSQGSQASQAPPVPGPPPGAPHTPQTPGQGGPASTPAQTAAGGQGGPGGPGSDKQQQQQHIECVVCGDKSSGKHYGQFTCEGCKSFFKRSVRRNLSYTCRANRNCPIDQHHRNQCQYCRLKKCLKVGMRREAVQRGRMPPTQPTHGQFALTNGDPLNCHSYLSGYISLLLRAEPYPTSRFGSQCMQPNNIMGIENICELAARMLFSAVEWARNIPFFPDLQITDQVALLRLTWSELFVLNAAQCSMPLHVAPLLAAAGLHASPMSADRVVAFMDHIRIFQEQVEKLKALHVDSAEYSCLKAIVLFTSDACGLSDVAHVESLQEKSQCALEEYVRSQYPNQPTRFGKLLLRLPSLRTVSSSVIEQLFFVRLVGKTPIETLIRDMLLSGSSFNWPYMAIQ
Jurkat NFkB inh: inhibitors of the PMA/ionomycin-induced NF-kB reporter in Jurkat cells. inhibition, % at 4 µM. PMA/ionomycin-induced NF-kB luciferase reporter, luminescence. 0.53% of 330,000 active; in the data active = inhibition above about 50%
H9c2 TAG inh: inhibitors of triacylglycerol accumulation | H9c2 cells, Nile Red lipid (TAG) fluorescence; cells loaded with 200 µM oleic acid | inhibition, % at 12.5 µM | 0.66% of 230,000 active | AID 651582;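 active = pattern-corrected inhibition of lipid staining of at least 50% with the nuclear-stain viability signal not falling by more than 50%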
H9c2 protect: myocardial damage modulation in H9c2 cells; 0.63% of 360,000 active; H9c2 cardiomyocytes, H2O2 injury protection, ATPLite, 2 h; AID 588492; protection from H2O2 cell death, % at 20 µM;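 active = compounds giving at least 50% protection of heart cells from peroxide-induced death in the single-dose screen, raw or plate-pattern-corrected value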
697 NFkB inh: lowers PMA/ionomycin-induced NF-kB signal in 697 B cells; 697 B-cell NF-kB luciferase reporter, 16 h; inhibition, % at 4 µM; 0.33% of 330,000 active; AID 435022; in the data active = inhibition above about 35%
Gli-Sufu antag: antagonists of Gli-Sufu signaling; Sufu-KO-LIGHT fibroblasts, Gli luciferase reporter luminescence; inhibition, % at 5 µM; 0.74% of 340,000 active;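 active = inhibition above about 55%, limit read from the data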
Jurkat NFkB conf: inhibitors of the PMA/ionomycin-induced NF-kB reporter in Jurkat cells, retest; 27% of 2,700 active; Jurkat NF-kB luciferase, 16 h; shares compounds with Jurkat NFkB inh; inhibition, % at 4 µM;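 active = inhibition reaching about 45% at 4 µM in either replicate, limit read from the data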
A number is an active result; - = inactive; . = no result shown. This is a sample that favours compounds with a hit; in the whole collection about 2.6% have one here.

SMILES	COUP-TFII inh	Jurkat NFkB inh	H9c2 TAG inh	H9c2 protect	697 NFkB inh	Gli-Sufu antag	Jurkat NFkB conf
O=C1/C(=C/c2ccc(N3CCOCC3)o2)SC(=Nc2ccccc2)N1CCc1c[nH]c2ccccc12	.	91	.	-	-	-	-
CCCC(=O)OC[C@H]1CN(C2CCCC2)S(=O)(=O)c2c(Oc3ccc(F)cc3OC)cccc2O1	-	.	.	.	.	.	.
CCOC(=O)c1cnc(-n2nc(C)cc2C)nc1Oc1ccc(C(=O)OC)cc1	-	-	-	-	-	-	.
Cc1cc(Nc2ccccc2C(=O)O)n2ncnc2n1	-	.	-	-	.	.	.
CC(C)(C)c1ccc(S(=O)(=O)NCC2CCN(C(=O)C(=O)c3cccs3)CC2)cc1	-	.	.	.	.	.	.
COc1ccccc1/C=N/n1c(N)c(C(=O)NC2CCCCC2)c2nc3ccccc3nc21	-	.	-	-	.	-	.
CCn1c(O)c(N=NC(=O)c2ccc(CSc3nncn3C)cc2)c2ccccc21	-	-	-	-	-	-	.
CC(C)(C)c1ccc2c(c1)OC(C(=O)N/N=C\c1ccncc1)CO2 (stereo not drawn)	-	-	-	-	-	-	.
CCOC(=O)c1[nH]c2ccc(OC)cc2c1NC(=O)C(C)N1CCSCC1 (stereo not drawn)	-	.	.	.	.	.	.
CCCC[C@H]1C2CC(OC(=O)Nc3ccccc3C(F)(F)F)C(C2)[C@H]2CCCCN21 (stereo partly drawn)	-	.	.	.	.	.	.
COc1ccc(-c2cc(-c3nnc(SCC(=O)Nc4cccc(Cl)c4C)n3N)[nH]n2)cc1	-	.	.	.	.	.	.
CCOc1ccccc1N1CCN(C(=O)c2cc3ccccc3cc2OC)CC1	-	56.7	-	-	-	-	-
CCCc1cc(-c2ccc3c(c2)COc2c4ccccc4nn2-3)on1	-	-	-	-	-	-	-
C[C@@H]1ON(C)[C@H]2C[C@H]3c4cc(-c5ccc(F)cc5)ccc4CCN3C[C@@H]12	-	.	.	.	.	.	.
CCOC(=O)C1(CCOc2ccccc2)CCN(Cc2ccc(OC)c(O)c2)CC1	-	-	.	-	-	-	.
CN1CCN(c2ccc(-c3cccc(NC(=O)COc4ccccc4)c3)nn2)CC1	-	-	-	-	-	-	-
COc1ccc(CCNC(=O)c2cc3c(=O)n4ccccc4nc3n(CCCN3CCOCC3)c2=N)cc1	-	-	.	-	-	-	.
O=C(CSc1nnc(-c2cccs2)o1)c1cccc([N+](=O)[O-])c1	-	.	.	.	.	.	.
Nn1c(SCC(=O)Nc2nccs2)nnc1-c1cc(-c2ccc(F)cc2)n[nH]1	-	.	.	.	.	.	.
CCOc1ccc2nc(NC(=O)Nc3cccs3)sc2c1	-	-	-	-	-	-	-
COC(=O)C[C@H]1CC[C@@H]2[C@@H](COc3ccc(NC(=O)Nc4ccccc4OC)cc3C(=O)N2C)O1	-	.	.	.	.	.	.
Cc1cccc(N2CCCC2=Nc2ccc(Br)cc2C#N)c1	-	62	.	-	-	-	-
CN(C)c1cc[n+](CC(=O)Nc2ccc(Oc3ccccc3)cc2)cc1	-	85.0	.	-	-	-	-
Cc1ccc(N(C)S(=O)(=O)c2ccc(-c3cnc(C4CC4)o3)cc2)cc1	-	52	.	-	-	-	52
COc1cc2c(cc1NC(=O)Nc1ccc(C)cc1)oc1ccccc12	-	-	-	-	-	-	.
SMILES	COUP-TFII inh	Jurkat NFkB inh	H9c2 TAG inh	H9c2 protect	697 NFkB inh	Gli-Sufu antag	Jurkat NFkB conf
O=[N+]([O-])c1ccc(O)c(/C=N/Nc2nc3ccccc3[nH]2)c1	-	55	.	-	-	-	-
COc1ccccc1N1CCN(C(=O)c2cc3c(C)nn(-c4ccccc4)c3s2)CC1	-	.	.	.	.	.	.
O=C(Nc1nc2c(s1)CCCC2)c1ccc(Br)s1	-	-	.	-	-	-	-
Cc1nc2c(ccc3nc(NC(=O)C(c4ccccc4)c4ccccc4)sc32)s1	-	-	-	-	-	.	.
COC(=O)c1[nH]c2ccccc2c1NC(=O)CN1CCCCCC1	-	-	-	-	-	-	.
COc1ccc(/C=C2\CN(Cc3ccccc3)C/C(=C\c3ccc(OC)c(O)c3)C2=O)cc1O	-	53	.	61	-	-	-
Cc1cc(C(=O)Nc2nc3c(s2)CCCC3)cs1	-	-	.	-	-	-	-
Cc1nc2ccc(NC(=O)c3ccc(Cl)nc3)cc2s1	-	-	-	-	-	-	.
Nc1[nH]n(-c2ccccc2)c(=O)c1N=Nc1ccc(F)cc1	-	.	.	.	.	.	.
O=C(N/N=C\c1c(O)ccc2ccccc12)c1ccc(S(=O)(=O)N2CCCCC2)cc1	-	55	.	-	-	85	73
CCCCCN1CCCCC(NC(=O)Cc2ccccc2)C1=O (stereo not drawn)	-	.	.	.	.	.	.
COc1cccc(CNC(=O)C[C@H]2CC[C@H]3[C@@H](COc4ccc(NC(=O)c5cccs5)cc4C(=O)N3C)O2)c1	-	.	.	.	.	.	.
O=S(=O)(Nc1cccc2cccnc12)c1ccccc1	-	101	.	-	-	-	-
C=CCOC(=O)c1[nH]c2c(c1C)C(=O)CC(c1ccco1)C2 (stereo not drawn)	.	74	.	.	-	-	50
O=C(COCc1ccccc1)N1CC[C@H]2[C@H](CCCN2Cc2ccc(F)cc2)C1	-	.	.	.	.	.	.
CC(C)NC(=O)C1CCN(S(=O)(=O)c2ccc(N3CCCC3=O)cc2)CC1	-	79	.	-	-	-	-
O=C(O)c1ccc(CSc2nc3ccc(N4C(=O)C5C6C=CC(C6)C5C4=O)cc3s2)cc1 (stereo not drawn)	-	-	.	-	-	-	.
OC[C@H]1O[C@@H](n2cnc3c(Nc4ccccc4)ncnc32)[C@H](O)[C@@H]1O	-	-	-	-	-	-	.
COC(=O)[C@]12C[C@H](CC(=O)NCC34CC5CC(CC(C5)C3)C4)C(=O)N(Cc3ccco3)C1=C[C@H](C1CCCC1)O[C@@H]2C	-	.	.	.	.	.	.
CC(C)N1C(=O)S/C(=C/c2ccc(Sc3nc4ccccc4[nH]3)o2)C1=O	-	-	.	-	-	-	.
COc1ccc(-n2cc(-c3ccccc3)[nH]c2=S)cc1	-	-	.	-	-	-	.
O=C(N[C@H](C(=O)N1CCC[C@H]1C(=O)NCc1ccccc1)c1ccccc1)C1CCCC1	-	.	.	.	.	.	.
Cc1c(C(=O)OCC(C)C)[nH]c2c1C(=O)CC(c1ccco1)C2 (stereo not drawn)	-	65	.	-	-	-	-
Cc1cc(C)c(C)c(OC(=O)c2sc(Cl)nc2C)c1	-	72	.	-	-	-	-
COc1ccc(C(=O)OCCN(C)C2CN(Cc3cn(Cc4cccc(F)c4)nn3)S(=O)(=O)C2)cc1OC (stereo not drawn)	-	.	.	.	.	.	.
SMILES	COUP-TFII inh	Jurkat NFkB inh	H9c2 TAG inh	H9c2 protect	697 NFkB inh	Gli-Sufu antag	Jurkat NFkB conf
C[C@H]1[C@H](N(C)C)CC[C@@]23CCCN2C(=O)CCC[C@@H]13	-	.	.	.	.	.	.
Cc1cc2c(nc1C)CCCN2S(=O)(=O)c1c(C)noc1C	-	.	.	.	.	.	.
CCCCCN(C(=O)CCC(=O)OCc1cccc(Cl)c1)c1c(N)n(CCCC)c(=O)[nH]c1=O	-	-	-	-	-	-	.
CC(=NNC(=S)N1CC2CCC(CC2)C1)c1cnccn1	-	.	-	-	.	-	.
Cc1c(-c2nc(N)nc(Nc3ccccc3F)n2)oc2ccccc12	-	-	.	-	-	-	-
COC(=O)[C@]12C[C@H](CC(=O)NCc3cccs3)C(=O)N(Cc3ccc(Cl)cc3Cl)C1=C[C@H](C(C)C)O[C@@H]2C1CC1	-	.	.	.	.	.	.
Cc1ccsc1/C=N/Nc1cccc(C(=O)O)c1	-	56	-	-	-	-	-
CN1CCN(c2ccc(-c3cccc(NC(=O)COc4ccc(Cl)cc4)c3)nn2)CC1	-	-	-	-	-	-	-
Cc1ccc2nc(-c3ccc(NC(=O)Cc4cccs4)cc3)[nH]c2c1	-	-	.	-	-	-	-
COc1ccc(N(CC(=O)Nc2cc(Cl)ccc2OC)S(=O)(=O)c2c(C)noc2C)cc1	-	69	.	-	-	-	-
